Reference: PubChem BioAssay (NCATS)
“And” between values parts separate entries of the source, which are not always exact repeats. Equal entries are not always repeated. Inconclusive results are not listed. The source holds several records for some structures; these can differ, active in one and inactive in another. The source made the active and inactive calls. The call rests on the fitted dose curve; in most records, active means well fitted curve in the direction sought with a large enough effect; inconclusive means small, poorly fitted or top-dose-only effect, or another doubt; inactive means no such curve, though single readings can be large; an effect the other way counts as inactive or inconclusive.

Columns and labels:
[1] = test system: CRL-7250; assay: Cytotoxic Profiling of Annotated Libraries Using Quantitative High-Throughput Screening (AID 1296008); details: Five cell lines viability, CellTiter-Glo ATP luminescence, 48-72 h; max response: stronger effect = lower value; further: nearly all actives have a fitted effect of over 60% in size; further: potency means the concentration at half of the fitted maximal effect; on max response: on the % scale 0 is the no-effect control and ±100 the full control effect
How it was run: (§1)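 Cells exposed to compounds for 48 or 72 hr at 37 degrees Celsius. Viability read as ATP-coupled luminescence with CellTiter-Glo after 10 min at room temperature.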

[2] = test system: HEK293; assay: as above; details: Five cell lines viability, CellTiter-Glo ATP luminescence, 48-72 h; max response: stronger effect = lower value
How it was run: as §1

[3] = test system: HaCat; assay: as above; details: Five cell lines viability, CellTiter-Glo ATP luminescence, 48-72 h; max response: stronger effect = lower value
How it was run: as §1

[4] = test system: KB-3-1; assay: as above; details: Five cell lines viability, CellTiter-Glo ATP luminescence, 48-72 h; max response: stronger effect = lower value
How it was run: as §1

[5] = test system: NIH3T3; assay: as above; details: Five cell lines viability, CellTiter-Glo ATP luminescence, 48-72 h; max response: stronger effect = lower value
How it was run: as §1

[6] = test system: CRL-7250; assay: qHTS assay to identify novel small-molecules to repurpose for Merkel cell carcinoma treatment (AID 1296009); details: MCC and control cell lines, CellTiter-Glo viability, 72 h; series mostly up to 44.8 µM; further: nearly all actives have a fitted effect of over 60% in size; further: potency means the concentration at half of the fitted maximal effect
How it was run: (§2)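 CellTiter-Glo luminescence after 72 hr compound exposure at 37 degree celsius gave cell viability. Libraries NPC and MIPE were run as 8- and 11-point dose responses; RLUs normalized to DMSO (negative) and no-cell (cytotoxicity) controls.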

[7] = test system: HACAT; assay: as above; details: MCC and control cell lines, CellTiter-Glo viability, 72 h; at 44.8 µM (top of the series) unless noted
How it was run: as §2

[8] = test system: MCC-13; assay: as above; details: MCC and control cell lines, CellTiter-Glo viability, 72 h; series mostly up to 46 µM
How it was run: as §2

[9] = test system: MKL-2; assay: as above; details: MCC and control cell lines, CellTiter-Glo viability, 72 h; series mostly up to 46 µM
How it was run: as §2

[10] = test system: UISO; assay: as above; details: MCC and control cell lines, CellTiter-Glo viability, 72 h; series mostly up to 46 µM
How it was run: as §2

[11] = test system: WaGa; assay: as above; details: MCC and control cell lines, CellTiter-Glo viability, 72 h; series mostly up to 46 µM
How it was run: as §2

[12] = test system: C33A; assay: Primary qHTS to identify gynecologic anti-cancer compounds using libraries of approved drugs and bioactive compounds (AID 1345084); details: Gynecologic cancer cell panel viability, ATPlite luminescence, 48 h; series mostly up to 57.5 µM; further: on the % scale 0 is the no-effect control and ±100 the full control effect; nearly all actives have a fitted effect of over 55% in size
How it was run: (§3)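 Cytotoxicity screen measuring ATP content by luciferase luminescence. Each compound is applied at five concentrations for 48 h at 37 C with 5% CO2.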

[13] = test system: CAOV3; assay: as above; details: Gynecologic cancer cell panel viability, ATPlite luminescence, 48 h; series mostly up to 57.5 µM
How it was run: as §3

[14] = test system: CASKI; assay: as above; details: Gynecologic cancer cell panel viability, ATPlite luminescence, 48 h; series mostly up to 57.5 µM
How it was run: as §3

[15] = test system: TAB165; assay: qHTS profiling for inhibitors of Plasmodium falciparum proliferation (AID 504749); further: nearly all actives have a fitted effect of over 60% in size; further: potency means the concentration at half of the fitted maximal effect; details: P. falciparum in erythrocytes, SYBR Green DNA, 72 h; series mostly up to 28.7 µM
How it was run: (§4)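 SYBR Green fluorescence (ex 485 nm, em 535 nm) reports parasite DNA after 72 h compound exposure of infected red cells at 0.3% parasitemia, 2.5% hematocrit; signal normalized to 0.29 uM artemisinin and vehicle wells.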

[16] = test system: HEK293T; assay: qHTS assay to identify novel small-molecules to repurpose for Merkel cell carcinoma treatment (AID 1296009); details: MCC and control cell lines, CellTiter-Glo viability, 72 h; at 44.8 µM (top of the series); further: nearly all actives have a fitted effect of over 60% in size; further: potency means the concentration at half of the fitted maximal effect
How it was run: as §2

[17] = test system: MCC-26; assay: as above; details: MCC and control cell lines, CellTiter-Glo viability, 72 h; series mostly up to 46 µM
How it was run: as §2

[18] = test system: MKL-1; assay: as above; details: MCC and control cell lines, CellTiter-Glo viability, 72 h; series mostly up to 46 µM
How it was run: as §2

[19] = test system: W2; assay: qHTS profiling for inhibitors of Plasmodium falciparum proliferation (AID 504749); further: nearly all actives have a fitted effect of over 60% in size; further: potency means the concentration at half of the fitted maximal effect; details: P. falciparum in erythrocytes, SYBR Green DNA, 72 h; series mostly up to 28.7 µM
How it was run: as §4

[20] = test system: NIH3T3; assay: qHTS assay to identify novel small-molecules to repurpose for Merkel cell carcinoma treatment (AID 1296009); details: MCC and control cell lines, CellTiter-Glo viability, 72 h; at 44.8 µM (top of the series) unless noted; further: nearly all actives have a fitted effect of over 60% in size; further: potency means the concentration at half of the fitted maximal effect
How it was run: as §2

CCCN1CCC[C@@H]2Cc3nc(N)ncc3C[C@H]21
active: Potency [10] 29.9 µM
inactive: outcome [1] | max response [2] -17.9% | outcome [3] | max response [4] 14.3% | max response [5] -7.61% | outcome [6] | outcome [7] | Potency [8] | Potency [9] | Potency [11] | Potency [12] | Potency [13] | Potency [14]

Cn1c(CCCC(=O)O)nc2cc(N(CCCl)CCCl)ccc21
18.8 µM (active) and inactive: Potency [11]
inactive: Potency [15] | max response [1] 3.94% | outcome [1] | max response [2] 1.54% | outcome [2] | max response [3] -5.87% and -9.93% | max response [4] 3.92% and 3.13% | max response [5] -2.08% and -18.1% | outcome [6] | outcome [16] | Potency [8] | Potency [17] | Potency [18] | Potency [10] | Potency [12] | Potency [13] | Potency [14]

Oc1cccc2cccnc12
38.6 µM (active) and inactive: Potency [11]
inactive: Potency [15] | Potency [19] | max response [1] 3.76% | max response [2] -0.236% | max response [3] 4.28% | max response [4] 22% and 11.8% and -4.11% | max response [5] 4.09% | Potency [8] | Potency [12] | Potency [13] | Potency [14]
10.9 µM (active) and inactive: Potency [10]
21.7 µM (active) and inactive: Potency [17]
active: Potency [2] 13.7 µM | Potency [5] 19.3 µM
12.2 µM (active) and inactive: Potency [18]
4.86 µM (active) and inactive: Potency [9]

C=C1CC[C@@]2(O)[C@H]3Cc4ccc(O)c5c4[C@@]2(CCN3CC2CC2)[C@H]1O5
inactive: Potency [15] | max response [1] 2.77% | max response [2] -5.09% | outcome [3] | max response [4] 3.52% | outcome [5] | outcome [7] | Potency [8] | Potency [17] | Potency [18] | Potency [9] | outcome [20] | Potency [10] | Potency [11] | Potency [12] | Potency [13] | Potency [14]
active: Potency [19] 6.75 µM

CCN(C(C)=O)c1cccc(-c2ccnc3c(C#N)cnn23)c1
inactive: Potency [15] | Potency [19] | max response [1] -2.01% | outcome [2] | outcome [3] | max response [4] 1.34% | outcome [5] | outcome [7] | outcome [16] | Potency [8] | Potency [17] | Potency [18] | Potency [9] | outcome [20] | Potency [10] | Potency [11] | Potency [12] | Potency [13] | Potency [14]

COC[C@H]1OC(=O)c2coc3c2[C@@]1(C)C1=C(C3=O)C2CCC(=O)[C@@]2(C)C[C@H]1OC(C)=O (stereo partly drawn)
inactive: max response [1] -6.6% | max response [2] -95.7% and 0.842% | max response [3] -21.4% | outcome [3] | max response [4] -5.47% | outcome [4] | outcome [7] | Potency [8] | Potency [17] | Potency [10] | Potency [12] | Potency [13] | Potency [14]
active: Potency [18] 11.8 µM | Potency [9] 7.43 µM | Potency [11] 8.33 µM
